Experimental data published in PubChem BioAssay (NCATS).
Inconclusive results are not listed. Some structures have more than one record in an assay (separate samples or runs), and their calls can disagree. Activity calls are given as the source filed them. Calls follow the shape of the dose curve; as a rule, active = well fitted curve in the direction sought with a large enough effect; inconclusive = small, poorly fitted or top-dose-only effect, or another doubt; inactive = no such curve, though single readings can be large; an effect the other way counts as inactive or inconclusive.

Experiments:
HaCat [1] = assay: Cytotoxic Profiling of Annotated Libraries Using Quantitative High-Throughput Screening (AID 1296008); details: Five cell lines viability, CellTiter-Glo ATP luminescence, 48-72 h; max response: hits give low values; also: nearly all actives have a fitted effect of over 60% in size; also: potency is read from the fitted curve at half-maximal effect
Method in brief: (§1)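 Cells exposed to compounds for 48 or 72 hr at 37 degrees Celsius. Viability read as ATP-coupled luminescence with CellTiter-Glo after 10 min at room temperature.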

NIH3T3 [2] = assay: as above; details: Five cell lines viability, CellTiter-Glo ATP luminescence, 48-72 h; max response: hits give low values
Method in brief: as §1

HACAT [3] = assay: qHTS assay to identify novel small-molecules to repurpose for Merkel cell carcinoma treatment (AID 1296009); details: MCC and control cell lines, CellTiter-Glo viability, 72 h; series mostly up to 44.8 µM; also: nearly all actives have a fitted effect of over 60% in size
Method in brief: (§2)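 Cells were treated for 72 hr at 37 degree celsius with compounds in 8- or 11-point dose response. Viability was read by CellTiter-Glo luminescence, normalized to no-cell (cytotoxicity) and DMSO controls.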

MCC-13 = assay: as above; details: MCC and control cell lines, CellTiter-Glo viability, 72 h; series mostly up to 46 µM
Method in brief: as §2

MCC-26 = assay: as above; details: MCC and control cell lines, CellTiter-Glo viability, 72 h; series mostly up to 46 µM
Method in brief: as §2

MKL-1 = assay: as above; details: MCC and control cell lines, CellTiter-Glo viability, 72 h; series mostly up to 46 µM
Method in brief: as §2

MKL-2 = assay: as above; details: MCC and control cell lines, CellTiter-Glo viability, 72 h; series mostly up to 46 µM
Method in brief: as §2

NIH3T3 [4] = assay: as above; details: MCC and control cell lines, CellTiter-Glo viability, 72 h; at 44.8 µM (top of the series) unless noted
Method in brief: as §2

UISO = assay: as above; details: MCC and control cell lines, CellTiter-Glo viability, 72 h; series mostly up to 46 µM
Method in brief: as §2

WaGa = assay: as above; details: MCC and control cell lines, CellTiter-Glo viability, 72 h; series mostly up to 46 µM
Method in brief: as §2

C33A = assay: Primary qHTS to identify gynecologic anti-cancer compounds using libraries of approved drugs and bioactive compounds (AID 1345084); details: Gynecologic cancer cell panel viability, ATPlite luminescence, 48 h; series mostly up to 57.5 µM; also: nearly all actives have a fitted effect of over 55% in size
Method in brief: (§3)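 Five-point cytotoxicity, 48 h drug exposure at 37 C, 5% CO2, on cells seeded 16 h beforehand. ATP content read by ATPlite luminescence.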

CAOV3 = assay: as above; details: Gynecologic cancer cell panel viability, ATPlite luminescence, 48 h; series mostly up to 57.5 µM
Method in brief: as §3

CASKI = assay: as above; details: Gynecologic cancer cell panel viability, ATPlite luminescence, 48 h; series mostly up to 57.5 µM
Method in brief: as §3

Es-2 = assay: as above; details: Gynecologic cancer cell panel viability, ATPlite luminescence, 48 h; series mostly up to 57.5 µM
Method in brief: as §3

HeLa = assay: as above; details: Gynecologic cancer cell panel viability, ATPlite luminescence, 48 h; series mostly up to 57.5 µM
Method in brief: as §3

Hek293T [5] = assay: as above; details: Gynecologic cancer cell panel viability, ATPlite luminescence, 48 h, control line for the selectivity index; series mostly up to 57.5 µM
Method in brief: as §3

JEG-3 = assay: as above; details: Gynecologic cancer cell panel viability, ATPlite luminescence, 48 h; series mostly up to 57.5 µM
Method in brief: as §3

OV90 = assay: as above; details: Gynecologic cancer cell panel viability, ATPlite luminescence, 48 h; series mostly up to 57.5 µM
Method in brief: as §3

KB-3-1 = assay: Cytotoxic Profiling of Annotated Libraries Using Quantitative High-Throughput Screening (AID 1296008); details: Five cell lines viability, CellTiter-Glo ATP luminescence, 48-72 h; max response: hits give low values; also: nearly all actives have a fitted effect of over 60% in size; also: potency is read from the fitted curve at half-maximal effect
Method in brief: as §1

HEK293T [6] = assay: qHTS assay to identify novel small-molecules to repurpose for Merkel cell carcinoma treatment (AID 1296009); details: MCC and control cell lines, CellTiter-Glo viability, 72 h; at 44.8 µM (top of the series) unless noted; also: nearly all actives have a fitted effect of over 60% in size
Method in brief: as §2
% is scaled to controls: 0 for no effect and ±100 for the full control effect.

O=C(O)c1c(O)c(-c2ccccc2)nc2ccccc12
inactive: outcome (HaCat [1]) | outcome (NIH3T3 [2]) | Potency (HACAT [3]) | outcome (MCC-13) | outcome (MCC-26) | Potency (MKL-1) | Potency (MKL-2) | outcome (NIH3T3 [4]) | Potency (UISO) | Potency (WaGa) | Potency (C33A) | Potency (CAOV3) | Potency (CASKI) | Potency (Es-2) | Potency (HeLa) | Potency (Hek293T [5]) | Potency (JEG-3) | Potency (OV90)

C[C@H]1Oc2cc(cnc2N)-c2c(nn(C)c2C#N)CN(C)C(=O)c2ccc(F)cc21
inactive: max response (HaCat [1]) -103% | max response (NIH3T3 [2]) -87.5% | Potency (C33A) | Potency (CAOV3) | Potency (CASKI) | Potency (Es-2) | Potency (HeLa) | Potency (Hek293T [5]) | Potency (JEG-3)
active: Potency (NIH3T3 [2]) 13.2 µM

c1cc(OCCCN2CCCCC2)ccc1CN1CCCCC1
inactive: max response (KB-3-1) -5.63% | outcome (NIH3T3 [2]) | outcome (NIH3T3 [4]) | Potency (C33A) | Potency (CAOV3) | Potency (CASKI) | Potency (Es-2) | Potency (HeLa) | Potency (Hek293T [5]) | Potency (JEG-3) | Potency (OV90)

CC1(C)CC[C@]2(C(=O)O)CC[C@]3(C)C(=CCC4[C@@]5(C)CC[C@H](O[C@@H]6O[C@H](CO)[C@@H](O)[C@H](O)[C@H]6O[C@@H]6O[C@H](CO)[C@@H](O)[C@H](O)[C@H]6O)[C@@](C)(CO)C5CC[C@]43C)[C@@H]2C1 (stereo partly specified)
inactive: max response (KB-3-1) 8.35% | outcome (NIH3T3 [2]) | outcome (NIH3T3 [4]) inactive [at 17.4 µM] | Potency (C33A) | Potency (CAOV3) | Potency (CASKI) | Potency (Es-2) | Potency (HeLa) | Potency (Hek293T [5]) | Potency (JEG-3) | Potency (OV90)

C=CC(C)(O)C(O)CC1C(C)(O)C(O)C(O)C2C(C)(C)CCCC21C (stereo unspecified)
inactive: max response (KB-3-1) -10.5% | outcome (NIH3T3 [2]) | outcome (NIH3T3 [4]) | Potency (C33A) | Potency (CAOV3) | Potency (CASKI) | Potency (Es-2) | Potency (HeLa) | Potency (Hek293T [5]) | Potency (JEG-3) | Potency (OV90)

C=C(C(=O)OC)C1C(O)CC2(C)C(=O)CCC(O)(CO)C2C1O (stereo unspecified)
inactive: max response (KB-3-1) -0.746% | outcome (NIH3T3 [2]) | outcome (NIH3T3 [4]) | Potency (C33A) | Potency (CAOV3) | Potency (CASKI) | Potency (Es-2) | Potency (HeLa) | Potency (Hek293T [5]) | Potency (JEG-3) | Potency (OV90)

C[C@H](NC(c1cccc2[nH]c(=O)c(=O)[nH]c12)P(=O)(O)O)c1ccc(Br)cc1 (stereo partly specified)
inactive: outcome (KB-3-1) | outcome (NIH3T3 [2]) | outcome (NIH3T3 [4]) | Potency (C33A) | Potency (CAOV3) | Potency (CASKI) | Potency (Es-2) | Potency (HeLa) | Potency (Hek293T [5]) | Potency (JEG-3) | Potency (OV90)

COc1cc2c3c(cc4ccccc4c3c1O)NC2=O
inactive: outcome (KB-3-1) | outcome (NIH3T3 [2]) | outcome (NIH3T3 [4]) | Potency (C33A) | Potency (CAOV3) | Potency (CASKI) | Potency (Es-2) | Potency (HeLa) | Potency (Hek293T [5]) | Potency (JEG-3) | Potency (OV90)

Nc1nc(-n2cc(C(=O)O)c(=O)c3cc(F)c(N4CC(O)C4)c(Cl)c32)c(F)cc1F
inactive: max response (KB-3-1) -18.7% | max response (NIH3T3 [2]) 2.73% | outcome (HEK293T [6]) | Potency (C33A) | Potency (CAOV3) | Potency (CASKI) | Potency (Es-2) | Potency (HeLa) | Potency (Hek293T [5]) | Potency (JEG-3) | Potency (OV90)

C[C@@H]1O[C@@H](O[C@H]2[C@H](OC(=O)[C@]34CCC(C)(C)C[C@H]3C3=CCC5[C@@]6(C)C[C@H](O)[C@H](O[C@@H]7O[C@H](CO)[C@@H](O)[C@H](O)[C@H]7O)[C@@](C)(CO)C6[C@H](O)C[C@@]5(C)[C@]3(C)C[C@H]4O)OC[C@H](O)[C@@H]2O)[C@H](O)[C@H](O)[C@H]1O[C@@H]1OC[C@@H](O)[C@H](O[C@H]2OC[C@](O)(CO)[C@H]2O)[C@H]1O (stereo partly specified)
inactive: max response (KB-3-1) 3.95% | outcome (NIH3T3 [2]) | outcome (NIH3T3 [4]) inactive [at 9.27 µM] | activity change, negative = cytotoxicity (C33A) 6.39% [at 6.55 µM] | activity change, negative = cytotoxicity (CAOV3) 27.3% [at 6.55 µM] | activity change, negative = cytotoxicity (CASKI) -4.03% [at 6.55 µM] | activity change, negative = cytotoxicity (Es-2) 1.52% [at 6.55 µM] | activity change, negative = cytotoxicity (HeLa) 19.6% [at 6.55 µM] | activity change, negative = cytotoxicity (Hek293T [5]) -3.35% [at 6.55 µM] | activity change, negative = cytotoxicity (JEG-3) 13.7% [at 6.55 µM] | activity change, negative = cytotoxicity (OV90) -6.86% [at 6.55 µM]
